Screen size: about 360,000 compounds; about 1,300 (0.36%) were called active.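 The calls were made as follows: active = inhibition above the mean of all tested compounds plus 3 SD (cut at about 70% in these data); inactive = the rest.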 The entries come from a sample that favours actives as a whole.
biological target: Photoreceptor-specific nuclear receptor (Homo sapiens) (UniProt Q9Y5X4); assay: NCOR release from NR2E3 in cells – cell-based, luminescence, CHO-S, Gal4-NCOR/VP16-NR2E3, primary screen (AID 602229); conditions: CHO-S Gal4-NCOR/VP16-NR2E3 two-hybrid, luciferase; at 3.98 µM; stronger effect = higher value;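 also: 0% = DMSO with NR2E3 transfected cells and 100% = cells lacking NR2E3 construct; higher means lower luciferase signal from less NR2E3 corepressor binding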
Sequence (Q9Y5X4 whole entry, looked up, the tested form may be a part): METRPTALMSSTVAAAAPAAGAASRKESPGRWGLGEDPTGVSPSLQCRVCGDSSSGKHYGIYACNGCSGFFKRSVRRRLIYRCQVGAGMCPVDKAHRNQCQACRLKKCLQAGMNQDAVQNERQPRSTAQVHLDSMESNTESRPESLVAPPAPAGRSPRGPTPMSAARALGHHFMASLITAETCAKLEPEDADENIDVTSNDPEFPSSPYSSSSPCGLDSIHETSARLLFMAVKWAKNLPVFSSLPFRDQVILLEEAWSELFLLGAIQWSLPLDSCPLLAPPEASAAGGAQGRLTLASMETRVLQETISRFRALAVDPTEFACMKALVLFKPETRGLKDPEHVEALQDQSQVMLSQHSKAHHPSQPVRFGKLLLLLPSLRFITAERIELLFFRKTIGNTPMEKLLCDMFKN

SMILES	inhibition of corepressor binding
CCN(CC)C(=O)C1=C(C)N(Cc2ccc(C(C)(C)C)cc2)C(=O)C(CC(=O)NCc2cccc3ccccc23)C1 (configuration not stated)	20.9% (inactive)
O=C(Nn1cnnc1)c1cc(Cl)ccc1Cl	-4.56% (inactive)
COc1cnc(-c2ccccn2)nc1Oc1ccc(C(C)(C)C)cc1	103% (active)
COc1ccc(S(=O)(=O)Nc2ccc3oc(C)c(C(C)=O)c3c2)cc1	60.2% (inactive)
O=C(CN1CCN(S(=O)(=O)c2ccc(Br)cc2)CC1)Nc1ccccc1C(=O)c1ccccc1	3.01% (inactive)
COc1ccc(C(=O)NC2CCCc3c2cnn3-c2cccc(C)c2C)c(OC)n1 (configuration not stated)	91.3% (active)
CCOCCCNC(=O)C(=O)NCCCOCC	8.99% (inactive)
Cc1nnc(SCC(=O)Nc2ncc3c(n2)CC(C)(C)CC3=O)s1	-5.27% (inactive)
COc1cccc(C(=O)Nc2c3c(nn2-c2cccc(C)c2C)CS(=O)(=O)C3)c1OC	-6.84% (inactive)
COc1ccc(Nc2ncnc3ccc(Br)cc23)c(OC)c1	85.3% (active)
CCCCCCCCCCCCC(NC(C)=O)(C(=O)OCC)C(=O)OCC	34.1% (inactive)
CNC(=O)C1CCN(S(=O)(=O)c2c(C)noc2/C=C/c2cccc(C)c2)CC1	-10.5% (inactive)
Cc1ccc(NC(=O)C(C)Sc2nnc(C3CC3)n2C2CC2)cc1S(=O)(=O)N1CCOCC1 (configuration not stated)	13% (inactive)
CCN1C(=O)/C(=C\N2CCOCC2)SC1=S	-3.91% (inactive)
COc1ccc(S(=O)(=O)n2nc(C)c(S(=O)(=O)N3CCOCC3)c2C)cc1	-29.6% (inactive)
Cc1ccc(S(=O)(=O)N2CCN(C(=O)Cc3sc(C)nc3-c3ccc(F)cc3)CC2)c(C)c1	-15.2% (inactive)
COc1ccc(S(=O)(=O)N2CCN(C(C)C(=O)Nc3ccc(C(C)C)cc3)CC2)cc1 (configuration not stated)	94.6% (active)
COc1ccc(S(=O)(=O)N2CCCC2)c(C)c1C	-29.4% (inactive)
CCN1/C(=C\c2ccc3ccccc3[n+]2CC)Sc2cc(C)ccc21	89.4% (active)

SMILES	inhibition of corepressor binding
Cn1nccc1C(=O)NC1CCCc2c1cnn2-c1ccccc1F (configuration not stated)	105% (active)
Cc1ccc(F)cc1NC(=O)CSCc1c(C)noc1C	-16.1% (inactive)
CCCC(=O)N1CCC1(C)C(=O)Nc1ccc(-n2cncn2)cc1 (configuration not stated)	1.35% (inactive)
O=S(=O)(Nc1ccc(Oc2ncccn2)c(Cl)c1)c1ccc(F)cc1	-0.77% (inactive)
CCCOC(=O)c1[nH]c2c(c1C)C(=O)CC(c1cc(OC)c(OC)c(OC)c1)C2 (configuration not stated)	70.4% (active)
CCOC(=O)C(CO)NC(=O)C1(NC(C)=O)CCCC1 (configuration not stated)	-34.7% (inactive)
Cc1ccc(OCc2nnc(SC3CCc4ccccc4C3=O)n2C)cc1 (configuration not stated)	-9.34% (inactive)
CC(C)N=C1CCCC1C(=S)SSC(=S)C1CCCC1=NC(C)C (configuration not stated)	82.3% (active)
COc1ccc(S(=O)(=O)N2CCN(c3ncnc4c(-c5ccccc5)nsc34)CC2)cc1	-27.3% (inactive)
Cc1cc2ccccn2c1C(=O)c1cccc(S(=O)(=O)N2CCOCC2)c1	2.82% (inactive)
CS(=O)(=O)c1ccc2nnn(OCC(=O)Nc3cccc(C#N)c3)c2c1	-3.52% (inactive)
COc1cc(C2/C(=C(\O)c3ccc4c(c3)CC(C)O4)C(=O)C(=O)N2c2nnc(C)s2)cc(OC)c1OC (configuration not stated)	-19.5% (inactive)
CCNC(=O)c1c(O)c2cccc3c2n(c1=O)CC3	-12.8% (inactive)
Oc1ccc(Br)cc1/C=N/Nc1ccccn1	87.1% (active)
CNS(=O)(=O)c1ccc2c(c1)[nH]c(=S)n2C	10% (inactive)
CC(=O)N1CCN(C(=O)c2cccc(S(=O)(=O)Nc3ccc(C)cc3)c2)CC1	-16.4% (inactive)
CC1=C(C(=O)Nc2ccccc2)C(c2cccs2)C(C#N)=C(SCC#N)N1 (configuration not stated)	-12.8% (inactive)
O=C(CN1CCC(NC(=O)C2CC2)CC1)Nc1ccccc1[N+](=O)[O-]	-17.5% (inactive)
CCc1nc(N2CCN(C(C)=O)CC2)c2c3c(sc2n1)CCCC3	-27.3% (inactive)

SMILES	inhibition of corepressor binding
CCCCC(=O)N(c1ccc(OC)cc1)C1C=CS(=O)(=O)C1 (configuration not stated)	-26% (inactive)
O=C(CCC1CCCC1)N=C1SC2CS(=O)(=O)CC2N1Cc1ccccc1 (configuration not stated)	-16.6% (inactive)
CCOC(=O)N1CCN(S(=O)(=O)c2cc(Br)cc3c2N(C(=O)C2CC2)CC3)CC1	-15.4% (inactive)
CCCc1nc2sc3c(c2c(=O)n1NC(=O)CCCl)CCCC3	2.18% (inactive)
CCOC(=O)c1cnc2ccc(F)cc2c1Nc1ccc2c(c1)OCCO2	-13.2% (inactive)
COc1ccc(CNC(=O)COC(=O)c2sccc2C)cc1OC	-4.67% (inactive)
CC(C(=O)N1CCOCC1)N1c2cccc3cccc(c23)S1(=O)=O (configuration not stated)	-0.03% (inactive)
Cc1ccc(NC(=O)c2sccc2C)cc1[N+](=O)[O-]	-86.2% (inactive)
Cc1ccc(S(=O)(=O)N2CCCC(C(=O)N3CCN(C)CC3)C2)cc1 (configuration not stated)	-11.8% (inactive)
Cc1nc(CNS(=O)(=O)c2cc([N+](=O)[O-])ccc2C)cs1	6.54% (inactive)
CC(C)N(Cc1nnc(-c2ccc(Cl)cc2)o1)C(=O)C1=COCCO1	-16.3% (inactive)
CCCCN1C(=O)CC(N2CCOCC2)C1=O (configuration not stated)	-4.28% (inactive)
COC(=O)c1ccc2c(c1)S(=O)(=O)NC2C (configuration not stated)	1.74% (inactive)
COC(=O)c1scc(C)c1NC(=O)CSc1ccc(Cl)cc1	2.57% (inactive)
O=C(NCc1ccccc1)C(=O)NCC1OCCN1S(=O)(=O)c1ccc(Br)cc1 (configuration not stated)	10.3% (inactive)
COC(=O)c1ccc(NS(=O)(=O)c2cc3c4c(c2)C(C)C(=O)N4CCC3)cc1 (configuration not stated)	-17.2% (inactive)
O=C(Cc1ccc(S(=O)(=O)N2CCOCC2)s1)N1CCN(c2ccc(C(F)(F)F)cc2[N+](=O)[O-])CC1	27.1% (inactive)
CCCOc1ccc(Cc2c(Cl)nc(SC)nc2NC)cc1	92.3% (active)
OC(c1ccc(Cl)cc1)c1ncc(-c2ccc(Cl)cc2)[nH]1 (configuration not stated)	71.4% (active)
